Laboratory results reported in PubChem BioAssay (Tox21).
Records with an inconclusive call do not appear. Entries that show only a call come without a potency. Activity calls are given as the source filed them. Calls follow the shape of the full dose curve. Peptide text beside a SMILES is read from it.

Molecular target: Beta-2 adrenergic receptor (Homo sapiens) (UniProt P07550)
Assay: Adrenergic beta2 receptor (ADRB2) small molecule agonists, cell-based qHTS assay (AID 1963593);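 also: CHO cells stably overexpressing human ADRB2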
In short: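 CHO cells stably over-expressing ADRB2 were plated overnight at 37C, then dosed with compounds plus a stimulation mix containing 100uM IBMX and 25uM Ro-20-1724 for 0.5hr at room temperature. cAMP was measured by HTRF competition, 1hr.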

Chain of Beta-2 adrenergic receptor (Homo sapiens) (P07550 whole entry, looked up): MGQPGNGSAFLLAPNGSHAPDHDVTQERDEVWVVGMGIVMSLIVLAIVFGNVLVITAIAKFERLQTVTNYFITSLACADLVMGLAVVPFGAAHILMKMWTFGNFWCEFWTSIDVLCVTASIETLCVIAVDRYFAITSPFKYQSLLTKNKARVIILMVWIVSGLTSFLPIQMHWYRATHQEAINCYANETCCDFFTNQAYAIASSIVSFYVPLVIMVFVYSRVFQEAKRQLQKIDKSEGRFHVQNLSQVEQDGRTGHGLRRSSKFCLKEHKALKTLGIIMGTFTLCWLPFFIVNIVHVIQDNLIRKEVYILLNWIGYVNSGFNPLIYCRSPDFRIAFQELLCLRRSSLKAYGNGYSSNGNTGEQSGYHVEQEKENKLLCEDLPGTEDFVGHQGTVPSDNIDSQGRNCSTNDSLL

## O=C(O)c1ccc(S(=O)(=O)N(Cl)Cl)cc1
  Potency: inactive

## O=C(O)c1[nH]n(-c2ccc(S(=O)(=O)O)cc2)c(=O)c1N=Nc1ccc(S(=O)(=O)O)cc1
  Potency: inactive

## CCc1cccc(CC)c1N
  Potency: inactive

## CC(C)(C)C1CCC(O)CC1 (stereo unspecified)
  Potency: inactive

## CCCCOCCOC(=O)c1ccccc1C(=O)OCCOCCCC
  Potency: inactive

## Cc1ncc[nH]1
  Potency: inactive

## CCCCCCCCCCCCc1ccccc1
  Potency: inactive

## O=C1CCCCCCCCCCCN1
  Potency: inactive

## C/C=C/c1ccc(OCC)c(O)c1
  Potency: inactive

## CCC(C)C=O (stereo unspecified)
  Potency: inactive

## CCC(=O)OC/C=C/c1ccccc1
  Potency: inactive

## ClC1=C(Cl)C(Cl)(Cl)C(Cl)=C1Cl
  Potency: inactive

## CC(CCl)OP(=O)(OC(C)CCl)OC(C)CCl (stereo unspecified)
  Potency: inactive

## COC(=O)/C=C\C(=O)OC
  Potency: inactive

## CCCCC(CC)COC(=O)CCCCC(=O)OCC(CC)CCCC (stereo unspecified)
  Potency: inactive

## COc1ccc([C@@H]2CC(=O)c3c(O)cc(O[C@@H]4O[C@H](CO[C@@H]5O[C@@H](C)[C@H](O)[C@@H](O)[C@H]5O)[C@@H](O)[C@H](O)[C@H]4O)cc3O2)cc1OC
  Potency: inactive

## CC/C(C)=N/O
  Potency: inactive

## NC(=O)OCC(COC(N)=O)c1ccccc1
  Potency: inactive

## Nc1ccc(C(=O)O)cc1
  Potency: inactive

## CCOC(=O)CC(=O)OCC
  Potency: inactive

## CN(C)CCCN
  Potency: inactive

## CCc1ccccc1CC
  Potency: inactive

## CC(=O)C(C)C
  Potency: inactive

## NC(=O)NC1NC(=O)NC1=O (stereo unspecified)
  Potency: inactive

## C=CCOC(=O)C(=C)C
  Potency: inactive

## C=Cc1cccc(C)c1
  Potency: inactive

## Cc1cccc2n[nH]nc12
  Potency: inactive

## c1ccc2n[nH]nc2c1
  Potency: inactive

## Cc1ccc(C)c(S(=O)(=O)O)c1
  Potency: inactive

## Cc1cc(C2(c3cc(C)c(O)cc3C)OS(=O)(=O)c3ccccc32)c(C)cc1O
  Potency: inactive

## CCc1cccc(O)c1
  Potency: inactive

## COc1ccccc1[N+](=O)[O-]
  Potency: inactive

## CC(=O)OC(C)C
  Potency: inactive

## CCC[C@H](N[C@@H](C)C(=O)N1[C@H](C(=O)O)C[C@@H]2CCCC[C@@H]21)C(=O)OCC
  Potency: inactive

## CCOC(=O)NNc1nncc2ccccc12
  Potency: inactive

## c1ccc(OCCOc2ccccc2)cc1
  Potency: inactive

## C=CC(C)CCCC(C)(C)O (stereo unspecified)
  Potency: inactive

## NCCN1CCNCC1
  Potency: inactive

## O=C(O)C1=NN(c2ccc(S(=O)(=O)O)cc2)C(=O)C1
  Potency: inactive

## OC1CCCCC1
  Potency: inactive

## C=CC(=O)OCCC(=O)O
  Potency: inactive

## CC(=O)c1ccc(S(=O)(=O)NC(=O)NC2CCCCC2)cc1
  Potency: inactive

## C1N2CN3CN1CN(C2)C3
  Potency: inactive

## CCCCC(CC)COC(=O)/C=C/c1ccc(OC)cc1 (stereo unspecified)
  Potency: inactive

## CC(C)Cc1ccccc1
  Potency: inactive

## COCCOCCOC
  Potency: inactive

## Cc1cc(=O)[nH]c(C(C)C)n1
  Potency: inactive

## Cc1ccc([N+](=O)[O-])c(C)c1
  Potency: inactive

## COC(=O)c1ccc(C=O)cc1
  Potency: inactive

## CCCOC(=O)NCCCN(C)C
  Potency: inactive

## O=C1CCCCCCCCCCC1
  Potency: inactive

## COCC(C)O (stereo unspecified)
  Potency: inactive

## COC(=O)[C@H](Cc1ccccc1)NC(=O)[C@@H](N)CC(=O)O (H-Asp-Phe-OMe)
  Potency: inactive

## CC(=O)OC/C=C(\C)CCC=C(C)C
  Potency: inactive

## Cc1ccc(C)c(O)c1C
  Potency: inactive

## CCCCCCCCCCCCCO
  Potency: inactive

## CCCN(CCC)C(=O)SCC
  Potency: inactive

## Cc1ccccc1Cl
  Potency: inactive

## CC(C)=CCC/C(C)=C/C=O
  Potency: inactive

## NCCN
  Potency: inactive

## NC(=O)/N=N/C(N)=O
  Potency: inactive

## ClC/C=C/CCl
  Potency: inactive

## CC1(C)CC(N=C=O)CC(C)(CN=C=O)C1 (stereo unspecified)
  Potency: inactive

## NS(=O)(=O)O
  Potency: inactive

## CCCCNS(=O)(=O)c1ccccc1
  Potency: inactive

## CC(=O)OC(C)(C)C1CC=C(C)CC1 (stereo unspecified)
  Potency: inactive

## N[C@@H](Cc1cc(I)c(Oc2cc(I)c(O)c(I)c2)c(I)c1)C(=O)O
  Potency: inactive

## OB(O)O
  Potency: inactive

## CCCCCCCCCCCCCC[N+](C)(C)Cc1ccccc1
  Potency: inactive

## O=C(O)c1ccc2c(c1)C(=O)OC2=O
  Potency: inactive

## C=C(C)CNCC
  Potency: inactive

## OCc1ccc(Cl)cc1Cl
  Potency: inactive

## COc1ccc(C(Cl)=C(c2ccc(OC)cc2)c2ccc(OC)cc2)cc1
  Potency: inactive

## CCCCCCCCCCCC(=O)OC
  Potency: inactive

## COc1ccc(Nc2ccccc2)c(C)c1
  Potency: inactive

## CN(C)C
  Potency: inactive

## CCCCNC(N)=O
  Potency: inactive

## Cc1ccc(C)c(O)c1
  Potency: inactive

## OCCOCCOCCO
  Potency: inactive

## Cc1ncc([N+](=O)[O-])n1C
  Potency: inactive

## CC[Si](OC(C)=O)(OC(C)=O)OC(C)=O
  Potency: inactive
